Test results published in PubChem BioAssay (Tox21).
Records with an inconclusive call do not appear. Entries that show only a call come without a potency. Activity calls are given as the source filed them. The call rests on the fitted dose curve; in most records, active means well fitted curve in the direction sought with a large enough effect in the repeat runs; inconclusive means weak or mixed curves; inactive means no such curve, though single readings can be large; an effect the other way counts as inactive or inconclusive.

Key:
[1] = qHTS RealTime-Glo MT Cell Viability Assay in HepG2 cells - 8 hour (AID 1224873); further: nearly all actives have a fitted effect of over 55% in size
Summary of the method: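 Real-time viability: cells seeded at 600 per well together with NanoLuc and cell-permeant prosubstrate, compounds added after 5 h incubation. Luminescence tracked at 0, 8, 16, 24, 32 and 40 h of exposure.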

[2] = qHTS RealTime-Glo MT Cell Viability Assay in HEK293 cells - 40 hour (AID 1224874); settings: RealTime-Glo luminescence; max response: hits give low values; further: nearly all actives have a fitted effect of over 50% in size; further: potency means the concentration at half of the fitted maximal effect
Summary of the method: (§1)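 Tox21 screen in HEK293 using RealTime-Glo MT chemistry, with cells and reagent co-dispensed. Luminescence proportional to viable cell number was captured at intervals during 40 h compound exposure at 37 C.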

[3] = A CellTox Green Cytotoxicity Assay to monitor cytotoxicity in HEK293 cells - 24 hour (AID 1224875); further: series mostly up to about 77 µM; nearly all actives have a fitted effect of over 45% in size
Summary of the method: (§2)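 Seeding of HEK293 cells together with cytotoxicity dye preceded a 5 h incubation at 37 C/5% CO2. Test compounds in DMSO were then added and fluorescence monitored across 40 h.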

[4] = A CellTox Green Cytotoxicity Assay to monitor cytotoxicity in HepG2 cells - 16 hour (AID 1224876); further: nearly all actives have a fitted effect of over 45% in size
Summary of the method: (§3)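 Nonlytic assay: viable cells exclude the dye, so fluorescence scales with cell death. HepG2 at 600 cells/well, compounds added after 5 h, signal read across 40 h.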

[5] = qHTS RealTime-Glo MT Cell Viability Assay in HepG2 cells - 32 hour (AID 1224877); further: nearly all actives have a fitted effect of over 55% in size
Summary of the method: (§4)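 Compound treatment began 5 h after plating HepG2 cells (600/well) with NanoLuc luciferase and prosubstrate. Plates stayed at 37 C for 40 h; luminescence was captured at six time points, 0 h through 40 h.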

[6] = A CellTox Green Cytotoxicity Assay to monitor cytotoxicity in HepG2 cells - 40 hour (AID 1224879); further: nearly all actives have a fitted effect of over 40% in size
Summary of the method: as §3

[7] = qHTS RealTime-Glo MT Cell Viability Assay in HEK293 cells - 0 hour (AID 1224880); further: top concentration of the series differs between compounds; nearly all actives have a fitted effect of over 45% in size
Summary of the method: as §1

[8] = A CellTox Green Cytotoxicity Assay to monitor cytotoxicity in HEK293 cells - 32 hour (AID 1224881); further: nearly all actives have a fitted effect of over 40% in size; further: potency means the concentration at half of the fitted maximal effect
Summary of the method: as §2

[9] = A CellTox Green Cytotoxicity Assay to monitor cytotoxicity in HepG2 cells - 0 hour (AID 1224882); further: nearly all actives have a fitted effect of over 35% in size
Summary of the method: as §3

[10] = A CellTox Green Cytotoxicity Assay to monitor cytotoxicity in HepG2 cells - 32 hour (AID 1224883); further: nearly all actives have a fitted effect of over 50% in size
Summary of the method: as §3

[11] = A CellTox Green Cytotoxicity Assay to monitor cytotoxicity in HEK293 cells - 8 hour (AID 1224884); further: nearly all actives have a fitted effect of over 35% in size
Summary of the method: as §2

[12] = qHTS RealTime-Glo MT Cell Viability Assay in HepG2 cells - 16 hour (AID 1224885); further: nearly all actives have a fitted effect of over 50% in size
Summary of the method: as §4

[13] = qHTS RealTime-Glo MT Cell Viability Assay in HEK293 cells - 24 hour (AID 1224886); further: nearly all actives have a fitted effect of over 50% in size; further: potency means the concentration at half of the fitted maximal effect
Summary of the method: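 Quantitative high-throughput screen of the Tox21 10K library in HEK293: cells and RealTime-Glo reagents plated together, compound added at 5 h, luminescence monitored through 40 h at 37 C.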

[14] = qHTS RealTime-Glo MT Cell Viability Assay in HEK293 cells - 8 hour (AID 1224887)
Summary of the method: as §1

[15] = A CellTox Green Cytotoxicity Assay to monitor cytotoxicity in HEK293 cells - 16 hour (AID 1224888); further: nearly all actives have a fitted effect of over 35% in size
Summary of the method: as §2

[16] = qHTS RealTime-Glo MT Cell Viability Assay in HepG2 cells - 0 hour (AID 1224889); further: nearly all actives have a fitted effect of over 50% in size
Summary of the method: as §4

[17] = A CellTox Green Cytotoxicity Assay to monitor cytotoxicity in HepG2 cells - 8 hour (AID 1224890); further: nearly all actives have a fitted effect of over 45% in size
Summary of the method: as §3

[18] = qHTS assay to identify small molecule antagonists of the estrogen receptor alpha (ER-alpha) signaling pathway using the BG1 cell line in the presence of 0.1 nM 17-beta-estradiol - cell viability counter screen (AID 1259241); further: nearly all actives have a fitted effect of over 40% in size
Summary of the method: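 Measures cytotoxicity alongside the ER-alpha antagonist readout: VM7Luc4E2 cells, charcoal-stripped serum, 0.1 nM 17beta-estradiol final, 22 hr compound incubation at 37C, CellTiter-Fluor fluorescence.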

[19] = A CellTox Green Cytotoxicity Assay to monitor cytotoxicity in HepG2 cells - 24 hour (AID 1224878); further: nearly all actives have a fitted effect of over 45% in size
Summary of the method: as §3

| Compound | Potency [1] | max response [2] | Potency [3] | Potency [4] | Potency [5] | Potency [6] | Potency [7] | Potency [8] | Potency [9] | Potency [10] | Potency [11] | Potency [12] | Potency [13] | Potency [14] | Potency [15] | Potency [16] | Potency [17] | Potency [18] | Potency [2] | Potency [19] |
| --- | --- | --- | --- | --- | --- | --- | --- | --- | --- | --- | --- | --- | --- | --- | --- | --- | --- | --- | --- | --- |
| [O-][Cl+3]([O-])([O-])O | inactive | 7.85% (inactive) | inactive | inactive | inactive | inactive | inactive | inactive | inactive | inactive | inactive | inactive | inactive | inactive | inactive | inactive | inactive | inactive | – | – |
| Oc1cc(Cl)c(Cl)c(Cl)c1Cl | inactive | – | inactive | inactive | inactive | – | inactive | inactive | inactive | – | – | inactive | 47.8 µM (active) | – | inactive | inactive | inactive | inactive | 47.8 µM (active) | inactive |
| CNC(C)(C)Cc1ccccc1 | inactive | 6.36% (inactive) | inactive | inactive | inactive | inactive | inactive | inactive | inactive | inactive | inactive | inactive | inactive | inactive | inactive | inactive | inactive | inactive | – | inactive |
| CC(C)C(Nc1ccc(C(F)(F)F)cc1Cl)C(=O)OC(C#N)c1cccc(Oc2ccccc2)c1 (stereo unspecified) | inactive | -20.4% (inactive) | inactive | inactive | inactive | inactive | inactive | inactive | inactive | inactive | inactive | inactive | inactive | – | inactive | inactive | inactive | inactive | – | inactive |
| COP(=S)(OC)Oc1nc(Cl)c(Cl)cc1Cl | inactive | -0.946% (inactive) | inactive | inactive | – | inactive | inactive | inactive | – | inactive | inactive | inactive | inactive | – | inactive | – | inactive | inactive | – | inactive |
| COC(=O)C(C)N(C(=O)c1ccco1)c1c(C)cccc1C (stereo unspecified) | inactive | -12.7% (inactive) | inactive | inactive | inactive | – | inactive | inactive | inactive | – | inactive | inactive | inactive | inactive | inactive | inactive | inactive | inactive | – | – |
| ClC(Cl)C(Cl)(Cl)Cl | inactive | 0.191% (inactive) | inactive | inactive | – | inactive | inactive | inactive | inactive | inactive | – | inactive | inactive | inactive | inactive | inactive | inactive | inactive | – | inactive |
| CC(=O)[O-].CC(=O)[O-].O.O.O.[Pb+2] | inactive | -1.15% (inactive) | inactive | inactive | inactive | inactive | inactive | inactive | inactive | inactive | inactive | inactive | – | inactive | inactive | inactive | inactive | inactive | – | inactive |
| Oc1cc(Cl)cc(Cl)c1 | inactive | – | – | – | inactive | inactive | inactive | 49.5 µM (active) | inactive | inactive | inactive | inactive | – | – | – | – | inactive | inactive | – | inactive |
| CCC1COC(Cn2cncn2)(c2ccc(Cl)cc2Cl)O1 (stereo unspecified) | inactive | – | inactive | inactive | inactive | – | inactive | inactive | inactive | inactive | inactive | inactive | – | inactive | inactive | inactive | inactive | inactive | – | inactive |
| C[C@@H]1CC2=CC(=O)CC[C@@H]2[C@H]2CC[C@@]3(C)[C@@H](CC[C@]3(C)O)[C@@H]21 | inactive | – | inactive | – | inactive | inactive | inactive | inactive | inactive | inactive | inactive | inactive | – | inactive | inactive | inactive | inactive | inactive | – | inactive |
| CCC(C)Br (stereo unspecified) | inactive | – | inactive | inactive | inactive | inactive | inactive | inactive | – | inactive | inactive | inactive | inactive | inactive | inactive | – | inactive | inactive | – | inactive |
| COC(=O)c1cc(Oc2ccc(Cl)cc2Cl)ccc1[N+](=O)[O-] | inactive | – | inactive | inactive | inactive | inactive | inactive | inactive | inactive | inactive | inactive | inactive | – | – | – | inactive | inactive | inactive | – | inactive |
